This passage reports Potency and outcome results from PubChem BioAssay (Tox21).

Values joined by “and” are separate entries in the source; they are usually repeats but may differ in a detail not shown here. Equal values may be shown once. Records with an inconclusive call do not appear. A structure can be active in one record and inactive in another. Active and inactive are the calls of the source. Unless noted, calls come from the whole dose curve; as a rule, active = well fitted curve in the direction sought with a large enough effect in the repeat runs; inconclusive = weak or mixed curves; inactive = no such curve, though single readings can be large; an effect the other way counts as inactive or inconclusive.

A short description of assay [1]: qHTS assay to identify small molecule antagonists of the estrogen receptor alpha (ER-alpha) signaling pathway using the BG1 cell line in the presence of 0.1 nM 17-beta-estradiol - cell viability counter screen (AID 1259241). Note: nearly all actives have a fitted effect of over 40% in size. Put shortly: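 Live-cell protease activity (CellTiter-Fluor fluorescence, 30 min) was read in the same wells after VM7Luc4E2 cells had been exposed to compounds with 0.1 nM 17beta-estradiol for 22 hr at 37C.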
Background: In qHTS, concentration-response curves come from the screen itself.

Assay [2] deals with Estrogen receptor (Homo sapiens) (UniProt P03372). Put plainly: qHTS assay to identify small molecule antagonists of the estrogen receptor alpha (ER-alpha) signaling pathway using the BG1 cell line in the presence of 0.1 nM 17-beta-estradiol (AID 1259244). Note: nearly all actives have a fitted effect of over 50% in size. Note: potency is the fitted concentration of half-maximal effect. An outline of the steps:
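Compounds were tested against 0.1 nM (final) 17beta-estradiol in VM7Luc4E2 cells, which express full-length ER-alpha and an ERE-luciferase reporter; luminescence was recorded following 22 h exposure.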

Assay [3] can be described thus: qHTS assay to identify small molecule phospholipidosis (PLD) inducers (AID 1259344; active = well fitted curve in the direction sought with a large enough effect; an effect the other way counts as inactive or inconclusive). An outline of the steps: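 Phospholipid accumulation was scored by imaging: fixed, Hoechst-counterstained HepG2 cells stained with LipidTOX Red after 24 h compound exposure at 37 C. Read-outs were pit count and pit intensity per well or per cell, with amiodarone and DMSO controls.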

Assay [4] is described as follows: qHTS assay to identify small molecule HDAC inhibitors (AID 1259364).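 Note: wild-type HCT-116 cells with endogenous class I/II HDAC activity; top concentration of the series differs between compounds; nearly all actives have a fitted effect of over 45% in size.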 Put shortly: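 Screening used wild-type human colon HCT-116 cells incubated overnight, dosed with compounds for 2 hours, and assayed with a homogeneous luminogenic HDAC I/II reagent for 30 minutes at room temperature.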
Assay [5] in a line: qHTS assay to identify small molecule HDAC inhibitors - cell viability counter screen (AID 1259365). Note: series mostly up to about 92 µM; nearly all actives have a fitted effect of over 50% in size. Put shortly:
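HCT-116 (wild type), 1,500 cells/well, overnight 37C/5% CO2; compound in DMSO 2hr; CellTiter-Glo 30min RT; luminescence read.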

The nature of assay [6]: qHTS assay to identify small molecule agonists of the sonic hedgehog signaling (Shh) pathway - cell viability counter screen (AID 1259366). Note: nearly all actives have a fitted effect of over 50% in size. Note: potency is the fitted concentration of half-maximal effect. Put shortly:
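CellTiter-Fluor fluorescence read-out, 1 hr at 37C, added after 23hr compound exposure. Cells: 3T3 Gli1-Luc, an NIH/3T3 clone with stably integrated Gli1-Luc reporter, plated 4hr before compound.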

Assay [7] in a line: qHTS assay to identify small molecule antagonists of the sonic hedgehog signaling (Shh) pathway - cell viability counter screen (AID 1259367). Note: nearly all actives have a fitted effect of over 55% in size. Note: potency is the fitted concentration of half-maximal effect. An outline of the steps: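 Viability was read by CellTiter-Fluor fluorescence in the same wells, reagent added 23 hr into compound treatment and incubated 1 hr at 37C. The 3T3 Gli1-Luc reporter cells (2,000/well) received conditioned medium after compound and ran 24 hr.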

A short description of assay [8]: qHTS assay to identify small molecule agonists of the sonic hedgehog signaling (Shh) pathway (AID 1259368; calls by dose curve;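 note: NIH/3T3-derived 3T3Gli1-Luc cells carrying a stable Gli1-driven firefly luciferase reporter; series mostly up to about 92 µM; nearly all actives have a fitted effect of over 15% in size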). Put shortly: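 Hedgehog pathway agonism scored by increased firefly luciferase luminescence in 3T3Gli1-Luc cells treated 24 hr at 37 C; detection used a 30 min room-temperature reagent incubation.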
A short description of assay [9]: qHTS assay to identify small molecule antagonists of the estrogen receptor beta (ER-beta) signaling pathway - cell viability counter screen (AID 1259382). Note: nearly all actives have a fitted effect of over 55% in size. Note: potency is the fitted concentration of half-maximal effect. An outline of the steps:
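Readout: luminescence, CellTiter-Glo, same wells as bla assay. System: ER-beta-UAS-bla GripTite HEK293T, 2% charcoal-stripped FBS. Exposure: compounds plus 1nM 17-beta-estradiol, 16 hr, 37C.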

In assay [10] the target is Estrogen receptor (Homo sapiens) (UniProt P03372). Briefly: qHTS assay to identify small molecule agonists of the estrogen receptor alpha (ER-alpha) signaling pathway in the presence of an antagonist (AID 1259383; calls by dose curve; note: nearly all actives have a fitted effect of over 15% in size; note: potency is the fitted concentration of half-maximal effect; for activation: top concentration of the series differs between compounds). An outline of the steps:
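Quantitative HTS confirmation: compounds titrated at 15 concentrations onto estrogen-deprived VM7Luc4E2 cells carrying a four-ERE luciferase construct, with ICI-182,780 present at 10.0nM final. Signal is luminescence after 22hr exposure.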

Assay [11] can be described thus: qHTS assay to identify small molecule agonists or antagonists of the thyroid stimulating hormone receptor (TSHR) signaling pathway - wild type cell line counter screen (AID 1259384; calls by dose curve). Put shortly:
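Counter screen in untransfected Hek293: compounds (15-point titration, triplicate) plus phosphodiesterase inhibitor Ro20-1724 added after 18 h plating; 30 min RT. Intracellular cAMP via competitive d2/cryptate immunoassay, 1 h incubation.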

In assay [12] the target is Thyrotropin receptor (Homo sapiens) (UniProt P16473). Briefly: qHTS assay to identify small molecule antagonists of the thyroid stimulating hormone receptor (TSHR) signaling pathway (AID 1259385; calls by dose curve; note: nearly all actives have a fitted effect of over 20% in size). An outline of the steps:
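Antagonist mode: compound-treated TSHR-expressing HEK293 cells were stimulated with 1.5 ng/mL TSH (final) in presence of Ro20-1724 for 30 min at RT. HTRF cAMP detection after 1 h; each compound tested at 15 concentrations, triplicate.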

The nature of assay [13]: qHTS assay to identify small molecule antagonists of the sonic hedgehog signaling (Shh) pathway (AID 1259369; calls by dose curve; note: nearly all actives have a fitted effect of over 45% in size; note: potency is the fitted concentration of half-maximal effect). Put shortly:
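NIH/3T3 stable Gli1-Luc clone, 2,000 cells/well, 4hr settle; cpd + conditioned medium 24hr; Luc reagent 30min RT; luminescence.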

Assay [14] addresses Estrogen receptor beta (Homo sapiens) (UniProt Q92731). Put plainly: qHTS assay to identify small molecule agonists of the estrogen receptor beta (ER-beta) signaling pathway (AID 1259377; active = well fitted activation curve with a large enough effect in the signal ratio in the repeat runs, not every such curve was filed as active; the % refers to the signal ratio). Put shortly: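 Beta-lactamase reporter readout: fluorescence of LiveBLAzer B/G FRET substrate after 2 h at room temperature, following 16 h compound treatment of ER-beta-UAS-bla HEK293T cells at 37C in 2% charcoal-stripped FBS medium.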

Assay [15] has the same target. Put plainly: qHTS assay to identify small molecule antagonists of the estrogen receptor beta (ER-beta) signaling pathway (AID 1259378; active = well fitted inhibition curve with a large enough effect in the signal ratio in the repeat runs, not every such curve was filed as active; the % refers to the signal ratio; note: potency is the fitted concentration of half-maximal effect). An outline of the steps: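 Antagonist mode: compounds added to beta-lactamase reporter HEK293T ER-beta-UAS cells stimulated with E2 (1nM final), 16 hr at 37C. LiveBLAzer B/G FRET substrate, 2 hours room temperature, fluorescence read-out.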

The nature of assay [16]: qHTS assay to identify small molecule agonists of the androgen receptor (AR) signaling pathway in the presence of an antagonist - cell viability counter screen (AID 1259379). Note: nearly all actives have a fitted effect of over 25% in size. Note: potency is the fitted concentration of half-maximal effect. Put shortly: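 MDA-kb2 viability measured by CellTiter-Fluor fluorescence in the same wells as the luciferase signal; nilutamide 3.0uM final; 15-point compound titration; 16 hr at 37C.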
Assay [17] can be described thus: qHTS assay to identify small molecule agonists of the estrogen receptor beta (ER-beta) signaling pathway - cell viability counter screen (AID 1259380). Note: nearly all actives have a fitted effect of over 30% in size. Note: potency is the fitted concentration of half-maximal effect. An outline of the steps: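 Measured: luminescence from CellTiter-Glo after 30 min at room temperature, added to wells already read for the LiveBLAzer FRET reporter (2 hr substrate); ER-beta-UAS-bla HEK293T cells had 16 hr compound treatment at 37C, 5% CO2.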

Assay [18] in a line: qHTS assay to identify small molecule antagonists of the androgen receptor (AR) signaling pathway using the MDA cell line in the presence of 0.5 nM R1881 - cell viability counter screen (AID 1259242). Note: nearly all actives have a fitted effect of over 45% in size. Put shortly: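 Concentration-response screen of compounds for toxicity in MDA-kb2 reporter cells: 16 hr at 37C with 0.5 nM R1881, endpoint live-cell protease fluorescence measured in the reporter wells.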

Sequence of Thyrotropin receptor (Homo sapiens) (P16473 whole entry, looked up): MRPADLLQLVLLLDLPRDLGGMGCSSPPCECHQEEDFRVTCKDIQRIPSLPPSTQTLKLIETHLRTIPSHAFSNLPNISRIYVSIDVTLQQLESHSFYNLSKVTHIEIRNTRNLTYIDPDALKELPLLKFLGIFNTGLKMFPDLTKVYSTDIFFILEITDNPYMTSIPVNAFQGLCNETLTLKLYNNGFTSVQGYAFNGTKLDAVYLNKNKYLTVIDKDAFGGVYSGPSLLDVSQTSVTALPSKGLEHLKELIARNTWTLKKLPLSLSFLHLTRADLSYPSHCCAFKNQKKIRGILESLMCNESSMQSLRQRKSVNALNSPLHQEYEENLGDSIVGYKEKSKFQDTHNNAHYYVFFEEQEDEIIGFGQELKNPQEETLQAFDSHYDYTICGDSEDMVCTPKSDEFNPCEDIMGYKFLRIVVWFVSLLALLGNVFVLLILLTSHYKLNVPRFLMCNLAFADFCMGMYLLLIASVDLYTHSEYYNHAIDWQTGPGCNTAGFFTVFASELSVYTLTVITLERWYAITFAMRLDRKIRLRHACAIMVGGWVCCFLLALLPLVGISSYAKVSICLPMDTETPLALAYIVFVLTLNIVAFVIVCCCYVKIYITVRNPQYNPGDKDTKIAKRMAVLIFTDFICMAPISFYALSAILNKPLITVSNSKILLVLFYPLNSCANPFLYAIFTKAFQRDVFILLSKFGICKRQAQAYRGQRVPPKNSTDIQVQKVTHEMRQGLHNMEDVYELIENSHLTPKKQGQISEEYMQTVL
Sequence of Estrogen receptor (Homo sapiens) (P03372 whole entry, looked up): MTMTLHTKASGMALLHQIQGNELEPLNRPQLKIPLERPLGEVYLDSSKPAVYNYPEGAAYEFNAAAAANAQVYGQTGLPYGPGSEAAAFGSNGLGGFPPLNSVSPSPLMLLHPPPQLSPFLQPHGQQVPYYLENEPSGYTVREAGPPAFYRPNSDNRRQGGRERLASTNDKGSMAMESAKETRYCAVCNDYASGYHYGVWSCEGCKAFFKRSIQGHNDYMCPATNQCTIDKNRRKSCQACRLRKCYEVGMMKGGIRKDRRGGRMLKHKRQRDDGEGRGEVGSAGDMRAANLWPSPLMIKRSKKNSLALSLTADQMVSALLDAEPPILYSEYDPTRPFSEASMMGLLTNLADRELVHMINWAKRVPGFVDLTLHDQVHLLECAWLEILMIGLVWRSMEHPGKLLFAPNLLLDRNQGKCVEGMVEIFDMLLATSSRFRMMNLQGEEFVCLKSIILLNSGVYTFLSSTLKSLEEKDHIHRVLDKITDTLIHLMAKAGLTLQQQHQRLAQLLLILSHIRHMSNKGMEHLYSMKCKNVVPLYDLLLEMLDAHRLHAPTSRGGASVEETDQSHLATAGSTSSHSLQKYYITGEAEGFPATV
Sequence of Estrogen receptor beta (Homo sapiens) (Q92731 whole entry, looked up): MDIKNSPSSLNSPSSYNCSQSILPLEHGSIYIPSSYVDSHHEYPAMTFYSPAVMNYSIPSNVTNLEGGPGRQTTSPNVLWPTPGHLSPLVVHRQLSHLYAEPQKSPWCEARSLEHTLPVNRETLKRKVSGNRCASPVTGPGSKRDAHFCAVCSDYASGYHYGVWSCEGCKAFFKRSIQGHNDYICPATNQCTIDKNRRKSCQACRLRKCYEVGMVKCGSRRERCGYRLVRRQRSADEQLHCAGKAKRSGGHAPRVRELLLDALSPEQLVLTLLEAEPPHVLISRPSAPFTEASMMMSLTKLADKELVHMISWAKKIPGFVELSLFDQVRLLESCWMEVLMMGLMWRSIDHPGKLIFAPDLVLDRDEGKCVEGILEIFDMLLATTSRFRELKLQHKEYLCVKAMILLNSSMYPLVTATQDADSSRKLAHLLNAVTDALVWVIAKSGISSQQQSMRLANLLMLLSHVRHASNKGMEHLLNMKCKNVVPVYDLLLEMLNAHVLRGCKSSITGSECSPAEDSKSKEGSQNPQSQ

As for `C#C[C@]1(O)CC[C@H]2[C@@H]3CCC4=CC(=O)CCC4=C3C=C[C@@]21CC`, the Potency result in assay [1], in assay [4], in [5], in [6], in [7] and in [8] was “inactive” each time. Further, the Potency entry in assay [9] and in assay [12] was “inactive” throughout. For the same compound, the results for the Potency in assay [2] and in assay [10] were 13.3 µM (active) and 1.06 µM (active), respectively. The compound was classed as inactive in assay [3] and in assay [11].
As for `O=C(N/N=C/c1ccc([N+](=O)[O-])o1)c1cc([N+](=O)[O-])cc([N+](=O)[O-])c1O`, the result in assay [3] and in assay [11] was inactive. The Potency entry in assay [4], in [5], in [8], in assay [14], in assay [15] and in assay [17] was “inactive” in each case. Besides, the Potency result in [9] and in [12] was “inactive” each time. Further, the Potency was 10.6 µM (active) in [6], 10.6 µM (active) in [7], 10.6 µM (active) in [13] and 11.9 µM (active) in assay [16].
Take `Nc1ccc2c(c1)Cc1ccccc1-2`: the Potency result in assay [1], in assay [2], in [4], in [5], in assay [6] and in assay [7] was “inactive” in each case. The Potency entry in [8], in assay [13], in assay [15], in assay [16], in [17] and in assay [9] was “inactive” throughout. Besides, the Potency result in [10] was “inactive”.
With `CN1C[C@H](C(=O)N[C@]2(C)O[C@@]3(O)[C@@H]4CCCN4C(=O)[C@H](Cc4ccccc4)N3C2=O)C=C2c3cccc4[nH]cc(c34)C[C@H]21`, the Potency result in [18], in assay [4], in assay [5], in [8], in assay [14] and in assay [10] was “inactive” each time. Besides, the Potency entry in assay [12] was “inactive”. For the same compound, the Potency is 27.4 µM (active) and inactive in [2]; 3.87 µM (active) in assay [13]; 27.4 µM (active) in assay [15]; 21.8 µM (active) and 7.16 µM (active) in [17]; 54.7 µM (active) in [9]. Besides, the outcome in assay [3] and in assay [11] was inactive.
Regarding `Cc1ccccc1`, the Potency entry in [1], in [4], in assay [5], in assay [6], in [8] and in assay [13] was “inactive” in each case. For the same compound, the Potency result in assay [14], in [15], in assay [16], in assay [17], in assay [9] and in [12] was “inactive” in each case. Further, the outcome in assay [11] was inactive.
Regarding `C[Si](Cn1cncn1)(c1ccc(F)cc1)c1ccc(F)cc1`, the Potency result in [1], in assay [4], in assay [5], in assay [6], in assay [7] and in [8] was “inactive” in each case. The Potency result in [14], in [16], in assay [17], in assay [9] and in [12] was “inactive” throughout. Also, in [13], the Potency is 8.92 µM (active). In addition, the compound was called inactive in assay [11].
With `COc1ccc(C(=O)c2c(C)n(CCN3CCOCC3)c3ccccc23)cc1`, the Potency entry in assay [1], in assay [4], in assay [5], in [8], in assay [13] and in assay [14] was “inactive” in each case. For the same compound, the Potency result in [15], in assay [16], in assay [17] and in assay [9] was “inactive” throughout. The compound was classed as inactive in assay [3].
Take `CCc1ccccc1N`: the Potency entry in assay [1], in assay [2], in assay [4], in assay [5], in assay [6] and in assay [7] was “inactive” each time. Besides, the Potency entry in [8], in [13], in assay [16], in assay [17], in assay [9] and in assay [10] was “inactive” each time. For the same compound, the Potency entry in assay [12] is “inactive”. Also, the outcome in assay [11] was inactive.
Regarding `C=CCOC(=O)C(C)(C)OC(=O)c1cc(-n2c(=O)cc(C(F)(F)F)n(C)c2=O)ccc1Cl`, the Potency result in [1], in assay [4], in assay [5], in assay [6], in assay [7] and in [8] was “inactive” in each case. Further, the Potency result in assay [13], in assay [14], in [15], in assay [16], in assay [9] and in assay [10] was “inactive” in each case.
